Measured values reported in ChEMBL document CHEMBL4513216, “Probing the Open Global Health Chemical Diversity Library for Multistage-Active Starting Points for Next-Generation Antimalarials” (ACS Infect Dis, 2020).
About 8,600 (12%) of roughly 69,000 compounds showed an effect of 50% or more. The sample holds strong results, similar compounds and a random draw of the others, so the mix is not that of the screen.

test system: Plasmodium berghei; test: Screen against P. berghei liver stage (PbLuc), transformed with Luciferase, at 10uM; format: functional, HepG2; details: tested at 10 uM

Row | SMILES | INHIBITION [%]
1 | O=C(c1ccc(Cl)cc1F)N1CCC(Cn2cc(CO)nn2)CC1 | 6.67
2 | CCN(CC)S(=O)(=O)N1C[C@H]2CC[C@@H](C1)N(Cc1cscn1)C2=O | 51.1
3 | Cc1occc1C(=O)N1CCO[C@H]2[C@@H](Oc3ccccn3)CC[C@@H]21 | 30.7
4 | Cc1cc(CN2CCN(CC(O)c3ccc(C)c(C)c3)CC2)no1 (stereo unspecified) | 62.6
5 | COc1ccc(C(C)N(C)Cc2c(C(C)(C)C)[nH]c3ncccc23)cc1 (stereo unspecified) | -19
6 | O=C(CCOc1cccc(Cl)c1)N1CCN(c2cnccn2)CC1 | -8.11
7 | COCC(C)N(C)C(=O)NC1CCN(c2ncccn2)CC1 (stereo unspecified) | 52.2
8 | Cc1ccc2cc(C(=O)N3CCCC3Cn3cccn3)[nH]c2c1 (stereo unspecified) | -167
9 | Cc1cc(NC(=O)NCc2ccc(C)s2)no1 | 56.8
10 | CN(C)Cc1cnc(CC2CCN(CCc3ccccc3)CC2)cn1 | 9.05
11 | c1ccc(NC[C@@H]2CCC[C@@H]3CN(c4ncccn4)C[C@@H]32)nc1 | 48.4
12 | COc1cc(N2CC3(CCN(c4ncccn4)C3)C2)ncn1 | 12.1
13 | O=C(CCCn1cncn1)NC1(c2cccc(Br)c2)CC1 | 27.5
14 | CCCC(=O)N1CC[C@@H]2[C@H](CC1)N(Cc1cccc(C)n1)CCS2(=O)=O | 57.1
15 | CC(C)(O)CN1CCN(C(=O)c2cccn2Cc2cccnc2)CC1 | 34.6
16 | Cc1ccc(NC2CCN(C(=O)c3ccc(F)cc3Cl)CC2)nn1 | 56.4
17 | CC(C)Cc1cc(C(=O)NCC(O)CN2CCCCCC2)on1 (stereo unspecified) | -8.47
18 | O=C(Cc1ccccc1)NCc1ncc(-c2ccccc2C(=O)O)cn1 | 1.65
19 | O=C(c1cnc(Nc2ccccc2)nc1)N1CCC2(CCNCC2)CC1 | 30.4
20 | OCCOc1cc(F)ccc1NCc1ccc(F)c(F)c1 | -16.8
21 | Cc1cccc(-c2nc(C)nn2CC(=O)NC(C)C)c1 | 22.3
22 | Cc1cccc2c1OCCC2NCc1c(C(C)C)nn(C)c1N(C)C (stereo unspecified) | -41.2
23 | CCN(C(=O)Nc1nccs1)C(C)c1cccc(O)c1 (stereo unspecified) | 71.3
24 | Cc1nc(-c2ccccc2)n(CC(=O)NC(C)C)n1 | 31.2

Row | SMILES | INHIBITION [%]
25 | O=C(N[C@@H]1CN(Cc2cccs2)[C@@H]2COC[C@@H]21)C1CCC1 | -0.804
26 | O=C(c1cnn(-c2ccccc2F)c1)N1CCN(CCO)CC1 | -10.3
27 | Cc1ccc(S(=O)(=O)n2ccn(C(=O)CC(C)C)c2=O)cc1 | 40
28 | CCc1nc(CNC2CCN(S(C)(=O)=O)CC2)cs1 | 28.3
29 | CCCn1nc2c(cc1=O)CN(Cc1nc(-c3ccco3)no1)CC2 | 20.8
30 | CSCC(=O)Nc1ncn(Cc2cccc(Br)c2)n1 | 69.3
31 | CC(C)c1cc(C(=O)N2CCN(Cc3ccco3)CC2)n[nH]1 | 14.3
32 | CN1CCCC[C@@H]2[C@H]1[C@@H](c1ccccc1)CCN2C(=O)c1ccccn1 | 20.8
33 | Cc1nc(C(C)C)sc1C(=O)N1CCC(C(N)=O)CC1 | -49.2
34 | N[C@@H]1CCCN(C(=O)Cc2c[nH]c3ccccc23)[C@H]1c1ccccc1F | 32.5
35 | COc1cc(CNC(C)Cn2cccn2)cc(OC)c1OC (stereo unspecified) | 36.4
36 | Cn1nc2c(cc1=O)CN(Cc1nc(-c3ccoc3)no1)CC2 | -7.16
37 | CN(Cc1n[nH]c2c1CCC2)C(=O)CCc1cc2n(n1)CCCNC2 | 0.72
38 | Cc1noc([C@@H]2C[C@H]3OCC[C@H]3N(S(=O)(=O)N(C)C)C2)n1 | -13
39 | O=S(=O)(C1CC1)N1CC[C@H](OCC2CC2)[C@@H]1Cc1cccnc1 | -4.02
40 | Fc1ccc(-c2cnc(CN3CCOC(Cn4cccn4)C3)o2)cc1 (stereo unspecified) | -21.8
41 | CC(C)Cc1noc(CN2CCCN(C(=O)c3ccccc3Cl)CC2)n1 | 37.2
42 | Cc1noc(-c2ccc(N3CCN(Cc4nccn4C)CC3)nc2)n1 | 9
43 | CCCc1nc(CN2CCOC(CNc3cccnn3)C2)cs1 (stereo unspecified) | 58.9
44 | OCC(O)CN(CCN1CCOCC1)Cc1ccco1 (stereo unspecified) | 43.9
45 | O=C(CN1CCC(c2ccnn2CCO)CC1)NCC1CC1 | 33.3
46 | CNC(=O)CN1CCN(C(=O)c2ccn(C)c(=O)c2)CC1 | -7.31
47 | COc1cc(C2CC(=O)NCc3nc4sccn4c32)cc(OC)c1O (stereo unspecified) | 39.3
48 | CS(=O)(=O)N1CC[C@H]2[C@H](C[C@@H](Cn3cncn3)N2CC2CC2)C1 | -28.2

Row | SMILES | INHIBITION [%]
49 | CS(=O)(=O)c1cn[nH]c1C1CCCCN1C(=O)c1ccsc1 (stereo unspecified) | -69.5
50 | Cc1cnc(CN(C)C(=O)C23CNCC2CNC3)[nH]1 (stereo unspecified) | 58.4
51 | CCc1ncc2c(n1)CN(C(=O)c1c(C)[nH]c(C(C)=O)c1C)C2 | 39.6
52 | Cn1ncc2c1CN(Cc1cccnc1)CC2COCC1CC1 (stereo unspecified) | 53.5
53 | O=C(Nc1ccnn1Cc1ccccc1Cl)C1CCS(=O)(=O)C1 (stereo unspecified) | -4.12
54 | Cc1cnc(N2Cc3nccn3CC(Cn3ncccc3=O)C2)nc1 (stereo unspecified) | 38.2
55 | CC(=O)N[C@@H]1CN(S(=O)(=O)c2ccc(Cl)cc2)C[C@H]1O | -0.232
56 | CC(O)CN1CCc2[nH]nc(C(c3ccccc3)c3ccccc3)c2C1 (stereo unspecified) | -12.1
57 | CC(C)c1nc(CSc2nnc(-c3cccs3)n2CC(N)=O)no1 | -49.7
58 | Cn1ncc2c(N[C@H]3CCCC[C@@H]3O)nc(C(C)(C)C)nc21 | 50.1
59 | O=C1CN(C(=O)c2cccc(OCc3cscn3)c2)CCN1 | 61.5
60 | CN(C(=O)c1ccc(Cl)cc1)C1CCN(c2ccccn2)CC1 | 3.73
61 | COc1ccccc1CNC(=O)CNCCn1cc(C)cn1 | 7.27
62 | CC(=O)N1N=C(COc2ccc3c(c2)OCO3)OC1c1ccc(C)cc1 (stereo unspecified) | -51.1
63 | CCC(C)NC(=O)c1cccc(CNC(=O)CC(F)(F)F)c1 (stereo unspecified) | -76.9
64 | CNC(=O)c1cnc2n1CCN(Cc1cccnc1)C2 | 49.1
65 | O=C1CCC2(CCC(NCc3ccc4c(c3)OCO4)CC2)N1 (stereo unspecified) | 30.9
66 | CCNC(=O)CNC(=O)Nc1cccc(Cl)c1SC(F)F | 64.3
67 | O=C(c1cccnc1)N1CCn2nnc(COc3cccnc3)c2C1 | 47.8
68 | Cc1nn(C)c2nc(N(Cc3ccccc3)CC3CCCO3)sc12 (stereo unspecified) | 32.8
69 | CSc1ccc(CNC2CCN(CCc3ccncc3)CC2)cc1 | 16.1
70 | CCn1cc(CN2CCC(O)(Cn3ccc4ncccc43)CC2)cn1 | 38.8
71 | CCc1ncnc2c1CCN(Cc1ccc(OC)cc1)CC2 | 26.7
